In PubChem BioAssay (EPA / NIEHS):
Results filed as inconclusive are left out. Activity calls are given as the source filed them. How the source made its calls, unless noted: active means hit-call score of the fitted dose curve at least 0.9, where 1 is the maximum; inconclusive means response in the unintended direction; inactive means score below 0.9.

Key:
[1] = molecular target: rat Peripheral-type Benzodiazepine Receptor (PBR), Tspo (gene 24230) (UniProt P16257); assay: NVS_MP_rPBR: NovaScreen (NVS) Membrane Protein Assay for rat Peripheral-type Benzodiazepine Receptor (PBR) (AID 2283335)
Sequence of rat Peripheral-type Benzodiazepine Receptor (PBR), Tspo (gene 24230) (P16257 whole entry, looked up): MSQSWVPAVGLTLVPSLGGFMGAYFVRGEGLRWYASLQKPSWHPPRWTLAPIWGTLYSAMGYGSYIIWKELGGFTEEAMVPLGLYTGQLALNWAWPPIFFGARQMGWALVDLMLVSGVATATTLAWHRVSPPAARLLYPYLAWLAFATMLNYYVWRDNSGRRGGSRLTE
Procedure, shortened: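 Radioligand displacement, rat kidney membrane prep, 1 h exposure, filter-based scintillation read; DMSO baseline, loss-of-signal scored. Primary screen at 25 uM in duplicate, actives followed up in concentration series.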

[2] = NVS_IC_rCaBTZCHL: NovaScreen (NVS) Ion Channel Assay for Calcium Channel, Type L, Benzothiazepine Site (CaBTZCHL) (AID 2283337)
Protocol: NVS_IC_rCaBTZCHL is a biochemical, single-readout assay that uses extracted gene-proteins from Rat cortical membranes in a tissue-based cell-free assay. Measurements were taken 1.5 hours after chemical dosing in a 48-well plate.NVS_IC_rCaBTZCHL is one of one assay component(s) measured or calculated from the NVS_IC_rCaBTZCHL assay. It is designed to make measurements of radioligand binding, a form of binding reporter, as detected with scintillation counting signals by Filter-based radiodetection technology.Data from the assay component NVS_IC_rCaBTZCHL was analyzed into 1 assay endpoint. This assay endpoint, NVS_IC_rCaBTZCHL, was analyzed in the positive analysis fitting direction relative to DMSO as the negative control and baseline of activity. Using a type of binding reporter, loss-of-signal activity can be used to understand changes in the binding as they relate to the gene Cacna1a. Furthermore, this assay endpoint can be referred to as a primary readout, because the performed assay has only produced 1 assay endpoint. To generalize the intended target to other relatable targets, this assay endpoint is annotated to the ion channel intended target family, where the subfamily is calcium channel.
(§1) Binding assays used specific radioligands (tritiated, iodinated) with non-radioactive competitive displacement ligands in agonist or antagonist protocols (as indicated) and various reference compounds and inhibitors to titrate specific binding to receptors and transporters. Most enzyme assays (CYPs, kinases, phosphatases, proteases, HDACs) used recombinant protein and specific substrates (fluorescence mostly, some colorimetric and radioactive) and inhibitors, followed by a biochemical separation of substrate and product. All assays for the biochemical HTS were initially run in duplicate at a single concentration (10 uM for CYP450 assays and 25 uM for all others). […] Each assay was run with positive and negative controls, and concurrent controls on every plate. The follow-up (secondary) screen tested active chemical-pairs in concentration series, as well as a few additional assays not tested in the primary screen, some selected negative inactives, and several cases re-run in the concentration series for confirmatory purposes.

[3] = test system: guinea pig Histamine Receptor (H2), gene 100729734; assay: NVS_GPCR_gH2: NovaScreen (NVS) G Protein-Coupled Receptor Assay for guinea pig Histamine Receptor (H2) (AID 2283342)
Procedure, shortened: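 Radioligand displacement on guinea pig striatal membranes, 1 h after dosing, filter-based scintillation counting; loss of signal versus DMSO. Single-point screen at 25 uM in duplicate, then concentration-response up to 50 uM.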

[4] = molecular target: rat Glutamate, MK-801 Agonist Site (GluNMDA_MK801), Grin1 (gene 24408) (UniProt P35439); assay: NVS_LGIC_rGluNMDA_MK801_Agonist: NovaScreen (NVS) Ligand-Gated Ion Channel Assay for rat Glutamate, MK-801 Agonist Site (GluNMDA_MK801) (AID 2283340)
Procedure, shortened: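 Radioligand binding at MK-801 site in rat forebrain membranes, 1.5 h incubation, filter-based scintillation counting. Initially 25 uM in duplicate; actives then run in concentration-response up to 50 uM, fitted for gain of signal versus DMSO.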

[5] = molecular target: bovine Gamma-Aminobutyric Acid Type A Receptor Agonist (GABAR Agonist), GABRA1 (gene 780973) (UniProt P08219); assay: NVS_LGIC_bGABAR_Agonist: NovaScreen (NVS) Ligand-Gated Ion Channel Assay for bovine Gamma-Aminobutyric Acid Type A Receptor Agonist (GABAR Agonist) (AID 2283338)
Sequence of bovine Gamma-Aminobutyric Acid Type A Receptor Agonist (GABAR Agonist), GABRA1 (gene 780973) (P08219 whole entry, looked up): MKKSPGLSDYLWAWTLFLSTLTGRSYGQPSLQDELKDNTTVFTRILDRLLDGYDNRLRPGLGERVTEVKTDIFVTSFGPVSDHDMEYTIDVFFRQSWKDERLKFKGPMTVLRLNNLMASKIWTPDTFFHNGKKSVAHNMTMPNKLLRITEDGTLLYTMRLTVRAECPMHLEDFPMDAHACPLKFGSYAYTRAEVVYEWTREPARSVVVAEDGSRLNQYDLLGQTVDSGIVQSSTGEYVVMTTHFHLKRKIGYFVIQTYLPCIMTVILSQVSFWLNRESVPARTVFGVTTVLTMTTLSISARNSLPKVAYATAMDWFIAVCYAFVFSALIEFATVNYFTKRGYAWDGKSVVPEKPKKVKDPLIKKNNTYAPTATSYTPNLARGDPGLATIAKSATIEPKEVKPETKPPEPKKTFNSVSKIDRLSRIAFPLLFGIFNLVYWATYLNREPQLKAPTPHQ
Procedure, shortened: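 Radioligand binding to bovine cerebellar membranes in agonist format, read by filter-based scintillation counting after 1 h. Primary screen in duplicate at 25 uM, with actives followed in concentration series. Gain of signal versus DMSO.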

[6] = molecular target: human Androgen Receptor (AR), AR (gene 367) (UniProt P10275); assay: NVS_NR_hAR: NovaScreen (NVS) Nuclear Receptor Binding Assay for human Androgen Receptor (AR) (AID 2283332)
Sequence of human Androgen Receptor (AR), AR (gene 367) (P10275 whole entry, looked up): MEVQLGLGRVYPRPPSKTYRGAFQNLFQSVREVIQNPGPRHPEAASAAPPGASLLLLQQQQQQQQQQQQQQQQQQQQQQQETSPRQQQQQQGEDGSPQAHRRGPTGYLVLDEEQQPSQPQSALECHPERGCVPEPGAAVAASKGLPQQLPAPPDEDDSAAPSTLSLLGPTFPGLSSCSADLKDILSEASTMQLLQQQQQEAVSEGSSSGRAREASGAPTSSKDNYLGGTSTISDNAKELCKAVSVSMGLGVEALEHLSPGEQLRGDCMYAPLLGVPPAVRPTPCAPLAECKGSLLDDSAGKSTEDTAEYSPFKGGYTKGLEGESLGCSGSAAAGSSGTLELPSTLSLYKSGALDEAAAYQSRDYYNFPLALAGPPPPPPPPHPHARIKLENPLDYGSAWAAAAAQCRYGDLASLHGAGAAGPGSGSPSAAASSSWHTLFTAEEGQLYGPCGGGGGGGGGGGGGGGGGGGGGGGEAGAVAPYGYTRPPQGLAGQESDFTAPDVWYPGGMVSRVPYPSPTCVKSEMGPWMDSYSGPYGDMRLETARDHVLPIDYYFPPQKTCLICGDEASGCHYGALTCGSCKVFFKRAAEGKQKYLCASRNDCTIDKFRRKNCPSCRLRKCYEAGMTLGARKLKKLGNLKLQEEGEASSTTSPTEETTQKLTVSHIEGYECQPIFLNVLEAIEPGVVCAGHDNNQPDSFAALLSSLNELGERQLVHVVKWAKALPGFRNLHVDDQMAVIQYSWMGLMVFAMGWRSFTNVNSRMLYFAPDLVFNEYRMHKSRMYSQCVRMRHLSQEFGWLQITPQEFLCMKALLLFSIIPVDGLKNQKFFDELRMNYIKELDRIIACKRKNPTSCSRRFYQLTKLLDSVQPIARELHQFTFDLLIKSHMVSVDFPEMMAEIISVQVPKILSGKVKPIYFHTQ
Procedure, shortened: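 Radioligand competitive binding, scintillation read-out, in cell-free extract from LnCAP, measured 20 h after dosing. Screened first in duplicate at 25 uM, then concentration series for actives; activity fitted against DMSO.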

[7] = molecular target: Small conductance calcium-activated potassium channel protein 1 (Rattus norvegicus) (UniProt P70606); assay: NVS_IC_rKCaCh: NovaScreen (NVS) Ion Channel Assay for rat Potassium Channel, Ca2+ Act., VI (KCaCh) (AID 2283336)
Sequence of Small conductance calcium-activated potassium channel protein 1 (Rattus norvegicus) (P70606 whole entry, looked up): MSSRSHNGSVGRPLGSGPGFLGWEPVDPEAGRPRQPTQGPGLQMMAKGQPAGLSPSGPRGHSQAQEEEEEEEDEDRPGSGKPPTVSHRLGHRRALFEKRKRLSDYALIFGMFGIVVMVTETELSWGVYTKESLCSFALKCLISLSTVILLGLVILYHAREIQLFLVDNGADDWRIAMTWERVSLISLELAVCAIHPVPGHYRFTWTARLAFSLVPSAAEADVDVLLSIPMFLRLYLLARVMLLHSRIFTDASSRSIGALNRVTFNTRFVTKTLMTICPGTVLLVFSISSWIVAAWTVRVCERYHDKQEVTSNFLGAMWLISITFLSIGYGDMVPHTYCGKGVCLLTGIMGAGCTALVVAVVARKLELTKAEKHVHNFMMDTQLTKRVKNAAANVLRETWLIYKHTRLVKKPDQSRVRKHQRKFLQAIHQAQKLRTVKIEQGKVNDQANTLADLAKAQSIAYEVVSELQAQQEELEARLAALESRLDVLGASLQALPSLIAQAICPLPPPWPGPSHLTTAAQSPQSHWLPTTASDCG
Protocol: NVS_IC_rKCaCh is a biochemical, single-readout assay that uses extracted gene-proteins from Rat forebrain membranes in a tissue-based cell-free assay. Measurements were taken 1 hour after chemical dosing in a 96-well plate.NVS_IC_rKCaCh is one of one assay component(s) measured or calculated from the NVS_IC_rKCaCh assay. It is designed to make measurements of radioligand binding, a form of binding reporter, as detected with scintillation counting signals by Filter-based radiodetection technology.Data from the assay component NVS_IC_rKCaCh was analyzed into 1 assay endpoint. This assay endpoint, NVS_IC_rKCaCh, was analyzed in the positive analysis fitting direction relative to DMSO as the negative control and baseline of activity. Using a type of binding reporter, loss-of-signal activity can be used to understand changes in the binding as they relate to the gene Kcnn1. Furthermore, this assay endpoint can be referred to as a primary readout, because the performed assay has only produced 1 assay endpoint. To generalize the intended target to other relatable targets, this assay endpoint is annotated to the ion channel intended target family, where the subfamily is potassium channel.
as §1, with “The follow-up (secondary) screen tested active chemical-pairs in concentration series, as well as a few additional assays not tested in the primary screen, some selected negative inactives, and several cases re-run in the concentration series for confirmatory purposes.” left out

[8] = molecular target: rat Glycine Receptor, Strychnine-sensitive (GlyRStrySens), Glra1 (gene 25674) (UniProt P07727); assay: NVS_LGIC_rGlyRStrySens: NovaScreen (NVS) Ligand-Gated Ion Channel Assay for rat Glycine Receptor, Strychnine-sensitive (GlyRStrySens) (AID 2283341)
Sequence of rat Glycine Receptor, Strychnine-sensitive (GlyRStrySens), Glra1 (gene 25674) (P07727 whole entry, looked up): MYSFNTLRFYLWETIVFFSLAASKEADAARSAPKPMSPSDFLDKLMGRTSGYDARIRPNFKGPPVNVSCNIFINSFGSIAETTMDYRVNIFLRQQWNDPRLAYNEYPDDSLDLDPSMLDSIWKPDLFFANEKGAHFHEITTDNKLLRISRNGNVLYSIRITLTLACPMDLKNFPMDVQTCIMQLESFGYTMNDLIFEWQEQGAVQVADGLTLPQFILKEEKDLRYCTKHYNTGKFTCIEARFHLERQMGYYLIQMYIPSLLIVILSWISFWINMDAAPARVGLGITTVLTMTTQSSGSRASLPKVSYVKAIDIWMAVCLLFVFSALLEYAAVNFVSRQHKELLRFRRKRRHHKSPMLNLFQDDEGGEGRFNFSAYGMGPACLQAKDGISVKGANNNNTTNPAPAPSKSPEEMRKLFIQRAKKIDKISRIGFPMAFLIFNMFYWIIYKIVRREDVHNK
Procedure, shortened: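 Radioligand displacement on rat spinal cord membranes, 1 hr, filter scintillation read-out. Single-concentration duplicate screen at 25 uM; chemicals meeting threshold (e.g., 30% inhibition) rerun in concentration-response up to 50 uM. Loss of binding fitted versus DMSO.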

[9] = molecular target: Glutamate receptor ionotropic, kainate 1 (Rattus norvegicus) (UniProt P22756); assay: NVS_IC_rKAR: NovaScreen (NVS) Ion Channel Assay for rat Kainic Acid Receptors (KAR) (AID 2283334; active means hit-call score of the fitted dose curve at least 0.9, where 1 is the maximum; inactive means score below 0.9)
Sequence of Glutamate receptor ionotropic, kainate 1 (Rattus norvegicus) (P22756 whole entry, looked up): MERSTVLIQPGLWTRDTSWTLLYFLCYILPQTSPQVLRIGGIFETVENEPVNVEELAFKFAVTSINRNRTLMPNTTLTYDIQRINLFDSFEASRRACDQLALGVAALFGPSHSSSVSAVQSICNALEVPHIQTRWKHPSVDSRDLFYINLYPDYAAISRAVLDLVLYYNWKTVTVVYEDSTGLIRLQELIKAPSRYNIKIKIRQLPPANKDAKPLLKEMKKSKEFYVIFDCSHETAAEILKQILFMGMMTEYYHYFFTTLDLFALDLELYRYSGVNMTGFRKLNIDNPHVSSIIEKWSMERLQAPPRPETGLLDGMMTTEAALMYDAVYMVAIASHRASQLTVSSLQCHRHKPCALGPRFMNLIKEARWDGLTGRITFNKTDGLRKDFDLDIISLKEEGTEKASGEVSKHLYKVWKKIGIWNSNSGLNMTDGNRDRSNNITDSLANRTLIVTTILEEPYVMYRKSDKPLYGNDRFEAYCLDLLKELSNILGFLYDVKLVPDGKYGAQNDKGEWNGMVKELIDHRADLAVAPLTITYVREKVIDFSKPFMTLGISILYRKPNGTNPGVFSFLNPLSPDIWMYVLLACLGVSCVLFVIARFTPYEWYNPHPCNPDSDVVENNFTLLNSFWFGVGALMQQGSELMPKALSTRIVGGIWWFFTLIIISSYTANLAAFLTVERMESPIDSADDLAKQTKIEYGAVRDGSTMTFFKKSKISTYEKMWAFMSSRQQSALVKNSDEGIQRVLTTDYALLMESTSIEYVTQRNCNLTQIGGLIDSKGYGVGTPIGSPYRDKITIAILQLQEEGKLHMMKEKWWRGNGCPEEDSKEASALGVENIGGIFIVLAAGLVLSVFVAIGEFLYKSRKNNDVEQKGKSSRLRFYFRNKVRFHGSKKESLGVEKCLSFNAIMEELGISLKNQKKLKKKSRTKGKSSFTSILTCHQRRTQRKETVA
Procedure, shortened: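 Radioligand displacement binding using rat forebrain membranes, 1 h incubation, filter-based scintillation counting. Screened in duplicate at 25 uM, with actives retested in concentration-response up to 50 uM; fitted against DMSO.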

Cn1c(=O)cc(Oc2ccc(F)cc2F)c2cnc(NCC(C)(C)O)nc21
AC50 [1]: 9.69 µM (active)

CCn1nc(Cc2ccccc2)cc1C1CCN(C[C@H]2C[C@H](N(C)[C@@H](C(=O)O)C(C)C)C[C@@H]2c2cccc(F)c2)CC1
outcome [1]: inactive
AC50 [2]: 16.2 µM (active)
AC50 [3]: 11.4 µM (active)

CCCN(C1CCN(C(=O)C2CCNCC2)CC1)[C@@H]1CCc2ccc(OC)cc2C1
outcome [2]: inactive
AC50 [3]: 16.9 µM (active)

Fc1ccccc1[C@@H](F)COC1CCC(Nc2ncnc3[nH]ncc23)CC1 (stereo partly drawn)
outcome [4]: inactive
outcome [3]: inactive

CCCCCCCCCCCCCCCO
outcome [5]: inactive

CCCCCCc1ccc(O)cc1O
AC50 [6]: 8.25 µM (active)

O=C(O)c1cc(N=Nc2ccc(S(=O)(=O)Nc3ccccn3)cc2)ccc1O
AC50 [1]: 0.655 µM (active)

CCN(C(=O)c1cc(C)cc(OC[C@H](C)Nc2ccncc2)c1)C(C)C
AC50 [2]: 6.56 µM (active)
AC50 [3]: 16.9 µM (active)

O=C(O)c1cccc(N(Cc2cccnc2)c2ccc(OC(F)F)c(OC(F)F)c2)c1
AC50 [6]: 0.0186 µM (active)

CNS(=O)(=O)c1cc(C(=O)N2CCC(CCN3C4CCC3CC(n3c(C)nc5ccccc53)C4)(c3cccc(F)c3)CC2)c(Cl)cc1F (stereo not drawn)
AC50 [2]: 7.92 µM (active)
AC50 [3]: 8.76 µM (active)

Cc1ccc(C)c(O)c1
outcome [5]: inactive

Nc1cccc(N)c1
AC50 [5]: 6.48 µM (active)

CCOCCO
outcome [7]: inactive

CCc1cc(SCc2sc(-c3ccc(C(F)(F)F)cc3)nc2CN2CCN(c3ccc(OC)cc3)CC2)ccc1OCC(=O)O
AC50 [1]: 1.81 µM (active)
outcome [4]: inactive
AC50 [3]: 17.7 µM (active)

O=C(O)CC(O)C(=O)O (stereo not drawn)
outcome [7]: inactive
outcome [3]: inactive

COc1ccc(-n2nc(C(F)F)cc2-c2ccc(S(C)=O)cc2)cc1 (stereo not drawn)
AC50 [1]: 14.7 µM (active)
outcome [8]: inactive
AC50 [3]: 25 µM (active)

CCOc1cccc(-n2cc(C(=O)N3CCN(c4cc(C(=O)O)c5ccccc5c4)CC3)nc2-c2ccc(C)cc2)c1
AC50 [1]: 9.73 µM (active)
outcome [3]: inactive

Oc1ccc2c(c1)-c1ccccc1C2
AC50 [6]: 6.89 µM (active)

On1ccccc1=S
outcome [9]: inactive

O=P(OC(CCl)CCl)(OC(CCl)CCl)OC(CCl)CCl
AC50 [1]: 2.36 µM (active)

O=C(CCCCCCCCc1cccnc1)N1CCC(C=C(c2ccccc2)c2ccccc2)CC1
outcome [3]: inactive
